Screening results as filed in PubChem BioAssay.
In the library only some 11% were active in any assay of this set; here they are far more common.
CBFb-RUNX1 inh: inhibitors of human CBF-beta and RUNX1 interaction. Q01196+Q13951. AID 1477. 230,000 tested, under 10 active. Potency, µM (top dose mostly 59.8 µM), for the others: top-dose activity, negative = inhibition, most hits filed as inhibitors. AlphaScreen CBFb-His/RUNX1-biotin binding, biochemical; further: % of control where 0% means no effect
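CBFb-His/RUNX1-biotin, 30 nM each, preincubated 20 min RT; compound 15 min RT; Ni + streptavidin beads 50 ng each, 90 min RT; AlphaScreen read.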
HTT ATP protect: protects HTT-Q103 PC12 cells, measured by ATP; PC12 HTT-Q103 induced, cytoprotection, ATP luminescence, 40 h; Potency, µM (series often up to 56.4 µM), inactives show cytoprotection (ATP increase), most hits filed as activators; 0.14% of 230,000 active; further: potency means the concentration at half of the fitted maximal effect; % of control where 0% means no effect; nearly all actives have a fitted effect of over 45% in size
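Compounds were screened for protection of PC12 cells against cell death after tebufenozide induction (100 nM final) of mutant Huntingtin exon 1 (Q103) fused to GFP.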
PNC assembly inh: blocks assembly of the perinucleolar compartment. AID 2417. activity change (PNC), negative = inhibition, % at 10 µM. 3.1% of 140,000 active. PC3M PTB-GFP, PNC prevalence imaging, 16 h; active compounds read low;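 active means readout at or below -70, meaning at least 70% loss of cells showing the perinucleolar compartment, a nuclear body marking cancer cells; inconclusive means readout between -30 and a set limit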;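 further: plate controls were DMSO wells for no effect and camptothecin positive control wells for full effect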
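Read-out is percentage of cells bearing a perinucleolar compartment, from automated 20x imaging of fixed, Hoechst-stained PC3M PTB-GFP cells. Cells were seeded 4 h, then exposed 16 h to compound (23 nl of library stock) in duplicate plates.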
ALDH1A1 inh: ALDH1A1 (human) enzyme inhibition; AID 1030; 7.3% of 220,000 active; Potency, µM (titrated, usually from 75.3 µM), inactives show top-dose activity, negative = inhibition, usual class: inhibitors; P00352; Purified ALDH1A1, NADH fluorescence, propionaldehyde substrate; active means well fitted inhibition curve with a large enough effect, not every such curve was filed as active; inconclusive means small, poorly fitted or top-dose-only effect, or another doubt; inactive means no such curve, though single readings can be large or run the other way;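 further: potency means the concentration at half of the fitted maximal effect; plate controls were no enzyme wells and a reference inhibitor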
Target sequence (P00352 whole entry, looked up): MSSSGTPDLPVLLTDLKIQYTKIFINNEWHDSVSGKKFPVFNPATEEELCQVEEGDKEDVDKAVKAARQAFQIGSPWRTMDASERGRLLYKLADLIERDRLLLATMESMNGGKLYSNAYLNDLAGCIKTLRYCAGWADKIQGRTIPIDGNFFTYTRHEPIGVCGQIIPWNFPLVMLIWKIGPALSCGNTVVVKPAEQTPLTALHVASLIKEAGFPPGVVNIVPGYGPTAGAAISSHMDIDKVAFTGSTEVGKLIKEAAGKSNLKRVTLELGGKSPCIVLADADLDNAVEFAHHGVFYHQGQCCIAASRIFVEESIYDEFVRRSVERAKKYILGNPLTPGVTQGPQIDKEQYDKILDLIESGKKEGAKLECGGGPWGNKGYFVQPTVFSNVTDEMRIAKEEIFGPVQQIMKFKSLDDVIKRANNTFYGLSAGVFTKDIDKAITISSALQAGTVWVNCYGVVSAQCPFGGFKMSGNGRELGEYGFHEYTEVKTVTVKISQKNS
HPGD block: inhibitors of human 15-hydroxyprostaglandin dehydrogenase (HPGD); P15428; purified HPGD, NADH fluorescence kinetic, PGE2 substrate; Potency, µM, for inactives: top-dose activity change, negative = inhibition, usual class: inhibitors; 4.3% of 150,000 active; active means well fitted inhibition curve with a large enough effect, not every such curve was filed as active; inconclusive means small, poorly fitted or top-dose-only effect, or another doubt; inactive means no such curve, though single readings can be large or run the other way; further: potency means the concentration at half of the fitted maximal effect; on the % scale 0 is the no-effect control and ±100 the full control effect
Target sequence (P15428 whole entry, looked up): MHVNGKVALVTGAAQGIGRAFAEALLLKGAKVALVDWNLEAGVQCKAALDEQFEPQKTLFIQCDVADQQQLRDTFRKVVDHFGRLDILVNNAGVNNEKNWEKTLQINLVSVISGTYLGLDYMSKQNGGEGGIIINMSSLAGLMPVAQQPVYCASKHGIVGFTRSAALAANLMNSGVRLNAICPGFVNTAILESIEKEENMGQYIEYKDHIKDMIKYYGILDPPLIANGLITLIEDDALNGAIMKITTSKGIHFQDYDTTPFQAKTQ
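20 nM HPGD preincubated 15 min at room temperature with compound in 50 mM Tris-HCl pH 8, 0.01% Tween 20. Started with 1 mM NAD+ and 30 uM prostaglandin E2; NADH fluorescence (360/450 nm) read 5 times over 30-s intervals, last minus first.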
HTT aggregate: mutant huntingtin aggregation inhibition | PC12 HttQ103-GFP aggregates, Acumen cytometry, 40 h | Potency, µM (highest dose often 46.1 µM), for inactives: top-dose activity change, negative = inhibition, usual class: inhibitors | 1.1% of 220,000 active | AID 1688; further: potency means the concentration at half of the fitted maximal effect; on the % scale 0 is the no-effect control and ±100 the full control effect; nearly all actives have a fitted effect of over 60% in size
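Inducible Q103 Huntingtin exon 1–GFP PC12 line, 1500 cells/well in phenol red free DMEM with 5% equine and 5% calf serum. Tebufenozide 100 nM induced expression; compounds titrated; aggregates quantified by cytometry.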
* hit, by the source's call; ? = inconclusive; / = not tested or not shown; [ ] = remark or other dose. Unless noted, the call rests on the fitted dose curve; in most records, active means well fitted curve in the direction sought with a large enough effect; inconclusive means small, poorly fitted or top-dose-only effect, or another doubt; inactive means no such curve, though single readings can be large; an effect the other way counts as inactive or inconclusive.

SMILES	CBFb-RUNX1 inh	HTT ATP protect	PNC assembly inh	ALDH1A1 inh	HPGD block	HTT aggregate
COc1ccc(CCN2C(=S)N(C)C(=O)C2CC(=O)Nc2ccc(OC)cc2)cc1 (centres undefined)	0%	5%[10 µM]	/	4.5µM*	/	11%[9.22 µM]
O=C(C[n+]1ccc(C(=O)N/N=C/c2ccc(O)cc2)cc1)c1ccccc1	-10%	6%	7	1.6µM*	-14%	-1%
O=C(O)c1c(C(=O)O)c2ccccc2[nH]c1=O	-7%	-1%	/	-5%	-19%	/
S=C(NCc1ccccc1)Nc1cccc(Cl)c1	5%	/	-28	5%	14µM*	-28%
O=C1c2ccccc2C(=O)N1c1cccc(-c2csc(Nc3ccc4c(c3)OCO4)n2)c1	-10%	-20%[10 µM]	20	7.1µM*	-17%	8%
O=C(CNc1cc(S(=O)(=O)N2CCCC2)ccc1OCC(F)(F)F)Nc1ccc(SC(F)F)cc1	2%	-14%[0.074 µM]	-14	-1%	-33%	-8%
O=C(Nc1ccc(C(=O)N2CCOCC2)cc1)Nc1cccc(Cl)c1	2%	-25%[10 µM]	116	22%	28µM*	11µM*
O=C(O)[C@H]1CCCN(CCC=C(c2ccccc2)c2ccccc2)C1	5%[21.7 µM]	1%	/	-4%	0%	/
O=C(CS(=O)(=O)Cc1ccccc1)Nc1nc2c(s1)CCCC2	-4%	5%	?	?	-10%	0%
CCCN1C(=O)c2cc(C(=O)NC3CCCCCC3)ccc2C1O (centres undefined)	9%	-7%[10 µM]	-22	16µM*	-6%	-13%
COC(=O)c1ccc(CSc2nc3ccccc3s2)o1	12%	12%[10 µM]	?	-15%	-18%	5%
Cc1c(N/C=C(\Cl)C(=O)C(F)(F)F)c(=O)n(-c2ccccc2)n1C	-12%	3%	/	32µM*	/	7%
Cc1nsc(Nc2ccc([N+](=O)[O-])cc2)c1C#N	5%	1%[10 µM]	/	?	/	-21%[9.22 µM]
COC(=O)NC(CC(C)=O)c1ccc(Cl)cc1 (centres undefined)	13%[13.1 µM]	-3%[10 µM]	/	4%[13.5 µM]	/	/
CC1(C)SC(=Nc2ccccc2)N(S(=O)(=O)c2ccccc2)C1=O	1%	-1%[10 µM]	-23	9%	-2%	2%
O=C1c2cc(Br)ccc2O[C@@H](c2ccc3c(c2)OCO3)[C@@H]1O	?	-33%	/	0%	-7%	/
Cc1sc(NC(=S)NC(=O)C(C)(C)C)c(C(N)=O)c1C	5%	-25%	14	7.9µM*	?	-6%
Cc1ccccc1N1C(=O)CC(N(O)c2ccccc2)C1=O (centres undefined)	-1%	-11%[0.074 µM]	10	?	-6%	2%
COc1cccc(C(=O)N2CCN(C(=O)c3cccs3)CC2)c1OC	0%	4%	-5	22µM*	-9%	-20%
Cc1[nH][nH]c(=O)c1C(c1c(C)[nH][nH]c1=O)c1cn(Cc2ccc(Cl)c(Cl)c2)c2ccccc12	-26%	-21%[10 µM]	-2	3.5µM*	-4%	-6%
Cc1ccccc1NC(=O)Cc1nc(CCl)cs1	-1%	/	?	11µM*	20µM*	-16%
O=C(C1CC1)N(Cc1ccco1)c1nc(-c2ccccc2)cs1	-1%	13%[10 µM]	35	6.3µM*	-25%	-21%
CCn1c(-c2ccccc2)c(C(=O)CCl)c2ccccc21	9%	-143%	/	6.3µM*	/	?
COc1ccc(-n2c(=O)cnc3cnc(N(C)C)nc32)cc1	/	11%	/	?	/	/
CC1(C)NC(=O)N(c2ccc([N+](=O)[O-])c(C(F)(F)F)c2)C1=O	-9%	33%	/	-12%	-16%	13%
SMILES	CBFb-RUNX1 inh	HTT ATP protect	PNC assembly inh	ALDH1A1 inh	HPGD block	HTT aggregate
OC[C@@H]1NC[C@@H](O)[C@H]1O	/	7%[1.9 µM]	/	/	/	/
Brc1cc2[nH]cnc2c2ccccc12	5%	-13%	5	14µM*	22µM*	?
COc1cc(OC)cc(C2=Nn3c(nnc3-c3ccccc3OC)SC2)c1	-9%	/	/	/	/	/
N#C/C(=C\c1cccs1)C(=O)c1ccccc1	10%	24%[10 µM]	/	/	/	2%[9.22 µM]
CCOC(=O)CCc1c(C)n[nH]c1C	-2%	-43%	/	0%	/	9%
O=C(Nc1nnc(C(F)(F)F)s1)C1COc2ccccc2O1 (centres undefined)	-5%	-23%	?	7%	-10%	25µM*
CCCCc1ccc(NC(=O)N[C@@H](C)C(=O)O)cc1	14%	26%[10 µM]	/	/	/	-2%[9.22 µM]
COc1ccc(OC)c(CCNC(=O)Cn2sc3nc(C)cc(C)c3c2=O)c1	?	-146%	-9	2.5µM*	1.4µM*	?
CS(=O)(=O)Nc1ccccc1C(=O)Nc1cc(Cl)cc(Cl)c1	-6%	-57%[10 µM]	6	?	?	8.9µM*
O=C1C2CCCCC2C(=O)N1c1ccc(NC2CCCCC2)c([N+](=O)[O-])c1 (centres undefined)	9%	1%[10 µM]	-21	10µM*	-29%	5%
O=C(NC(=S)N1CCOCC1)c1cc2ccccc2o1	-2%	-9%[10 µM]	/	25µM*	/	-12%[9.22 µM]
COc1ccccc1C1=Nn2c(nnc2-c2cccc(OC)c2OC)SC1	8%	/	/	/	/	/
CC(C)Nc1nc(NC(C)C)nc(SCC(N)=O)n1	0%	23%[10 µM]	/	-9%	/	4%
O=C(NC1CCCCCC1)c1ccc2c(=O)n3c(nc2c1)CCCCC3	-3%	-12%[10 µM]	?	10µM*	-16%	4%
Cc1ccc(NC(=O)CSC2=NN3CCCC(=O)N=C3S2)c(C)c1	-6%	13%[10 µM]	/	?	/	8%[9.22 µM]
CCOC(=O)c1c(CSc2cccs2)n(C)c2cc(Br)c(O)c(CN(C)C)c12	-7%	/	/	?	/	/
CN(C)CCN(C(=O)c1cccc(Cl)c1)c1nc2c(Cl)cccc2s1	-2%	27%[10 µM]	-1	-1%	-13%	-22%
CCOC(=O)c1csc(NC(=O)CSc2nnnn2-c2ccc3c(c2)OCCO3)n1	10%	-10%[10 µM]	-88*	4%	-8%	8%
CCOC(=O)c1c(C)[nH]c(C)c1C(=O)CSc1nnc(-c2ccncc2)n1Cc1ccccc1	4%	-23%	-10	-1%	-19%	0%
CCN(CC)c1ccc(NC(=O)CSc2ccsc2[N+](=O)[O-])c(C)c1	-2%	14%[10 µM]	2	15µM*	13µM*	?
Cc1ccc(S(=O)(=O)Nc2nc3ccc(S(=O)(=O)N4CCCC4)cc3s2)cc1	4%	-4%	12	0.16µM*	13µM*	3%
O=C(C[n+]1cn(C(F)F)c2ccccc21)c1ccc(Br)cc1	-6%	-13%[10 µM]	/	8.9µM*	/	-21%
CCCS(=O)(=O)c1nc(S(=O)(=O)c2ccc(C)cc2)c(NCCCN(C)C)s1	5%	-7%	/	?	/	15%
